Here are results for 13 compounds from the supplement of paper PMC10646978.

± gives the standard deviation.

Common to all, as to conditions: modulator concentration 10 µM
Assay [1] relates to RAW-Dual (murine macrophage reporter line). As to the kind of experiment: NF-kB reporter (SEAP) activity fold change vs agonist alone; higher = enhanced NF-kB activity. Put shortly:
(§1)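 RAW-Dual murine macrophage reporter cells were plated at 50 000 per well in 384-well plates, pin-transferred compound to 10 μM final, and pre-incubated for 1 hour at 37 °C before a PRR agonist was added and the cells incubated overnight. NF-κB activity was read from supernatant SEAP with QUANTI-Blue at 620 nm absorbance, and IRF activity from Lucia luciferase with QUANTI-Luc by luminescence. Each signal was expressed as fold change by dividing by the mean agonist-only control on the same plate. Two replicate plates were averaged, with errors obtained by propagation.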

Assay [2] has the same test system. Put plainly: IRF reporter (Lucia luciferase) activity fold change vs agonist alone; higher = enhanced IRF activity. Put shortly:
as §1

The test system is the same in assay [3]. Put plainly: viability score (confluency relative to resting cells, overnight) (fraction); higher = more viable, active = viable (0.7 or more). Put shortly: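 Confluency was the readout: RAW-Dual macrophages were imaged with IncuCyte after an overnight exposure to compound at 10 μM final. IncuCyte software produced two masks over all imaged wells. The viability score expresses confluency against resting cells, and both masks had to exceed 70% of resting cells for a compound to meet the cutoff.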

[4] abbreviates: agonist: CpG ODN 1826 0.5 ug/mL.

Regarding `CCOc1ccc2c(c1)C(c1ccccc1C(F)(F)F)CC(=O)N2` (stereo unspecified), the NF-kB reporter in assay [1] (setting [4]) was determined as 1.02 ± 0.17; in assay [1] (agonist: LPS 0.1 ug/mL), 1.05 ± 0.091; in assay [1] (agonist: MPLA […]), 1.03 ± 0.1. The figures for the IRF reporter in assay [2] (agonist: 3'3'-cGAMP 10 ug/mL), in assay [2] (agonist: LPS 0.1 ug/mL) and in assay [2] (agonist: MPLA […]) were 1.09 ± 0.046, 1.43 ± 0.33 and 1.57 ± 0.23, respectively. Besides, in assay [3], the viability score is 0.995 (active).

Turning to `COc1ccc(CNCc2cccc(C(F)(F)F)c2)cc1`, the NF-kB reporter in assay [1] (setting [4]) turned out to be 0.749 ± 0.083; in assay [1] (agonist: LPS 0.1 ug/mL), 1.04 ± 0.087; in assay [1] (agonist: MPLA […]) it was 1.02 ± 0.045. For the same compound, the results for the IRF reporter in assay [2] (agonist: 3'3'-cGAMP 10 ug/mL), in assay [2] (agonist: LPS 0.1 ug/mL) and in assay [2] (agonist: MPLA […]) were 1.12 ± 0.14, 0.966 ± 0.071 and 1.37 ± 0.21, respectively. Also, in assay [3], the viability score was 0.27 (inactive).

On to `N[C@@H]1CONC1=O`, for which the figures for the NF-kB reporter in assay [1] (setting [4]), in assay [1] (agonist: LPS 0.1 ug/mL) and in assay [1] (agonist: MPLA […]) were 0.988 ± 0.074, 0.913 ± 0.14 and 0.959 ± 0.037, respectively. Besides, the IRF reporter was 0.929 ± 0.092 in assay [2] (agonist: 3'3'-cGAMP 10 ug/mL), 1.05 ± 0.094 in assay [2] (agonist: LPS 0.1 ug/mL) and 1.06 ± 0.082 in assay [2] (agonist: MPLA […]). Further, the viability score in assay [3] is 1 (active).

`O=C(O)c1ccc(-n2nc(-c3ccccc3O)nc2-c2ccccc2O)cc1`: the NF-kB reporter turned out to be 0.749 ± 0.082 in assay [1] (setting [4]), 0.917 ± 0.1 in assay [1] (agonist: LPS 0.1 ug/mL) and 1.11 ± 0.13 in assay [1] (agonist: MPLA […]). Further, the IRF reporter came to 0.902 ± 0.042 in assay [2] (agonist: 3'3'-cGAMP 10 ug/mL), 1.31 ± 0.14 in assay [2] (agonist: LPS 0.1 ug/mL) and 1.49 ± 0.15 in assay [2] (agonist: MPLA […]). Besides, in assay [3], the viability score is 0.988 (active).

As for `O=C(O)c1ccc(NCn2nnc3ccccc32)cc1`, the NF-kB reporter in assay [1] (setting [4]) worked out at 1.05 ± 0.1; in assay [1] (agonist: LPS 0.1 ug/mL) it was 0.928 ± 0.12; in assay [1] (agonist: MPLA […]), 1.03 ± 0.097. Moreover, the values for the IRF reporter in assay [2] (agonist: 3'3'-cGAMP 10 ug/mL), in assay [2] (agonist: LPS 0.1 ug/mL) and in assay [2] (agonist: MPLA […]) were 1 ± 0.032, 1.37 ± 0.27 and 1.51 ± 0.23, respectively. For the same compound, the viability score in assay [3] is 1 (active).

For `Cc1cc2nc3sc(=Cc4ccc(F)cc4)c(=O)n3c2cc1C`, the NF-kB reporter in assay [1] (setting [4]) turned out to be 0.99 ± 0.12; in assay [1] (agonist: LPS 0.1 ug/mL), 0.932 ± 0.12; in assay [1] (agonist: MPLA […]), 1.04 ± 0.097. Further, the IRF reporter in assay [2] (agonist: 3'3'-cGAMP 10 ug/mL) is 0.817 ± 0.03; in assay [2] (agonist: LPS 0.1 ug/mL), 1.07 ± 0.12; in assay [2] (agonist: MPLA […]), 1.07 ± 0.13. Moreover, the viability score in assay [3] is 1.03 (active).

For `CCCCCN(CCCCC)C(=O)C(CCC(=O)[O-])NC(=O)c1ccc(Cl)c(Cl)c1` (stereo unspecified) [Prestw-915], the NF-kB reporter in assay [1] (setting [4]) turned out to be 1.02 ± 0.064; in assay [1] (agonist: LPS 0.1 ug/mL), 0.954 ± 0.096; in assay [1] (agonist: MPLA […]), 0.901 ± 0.064. For the same compound, the IRF reporter was 1.1 ± 0.073 in assay [2] (agonist: 3'3'-cGAMP 10 ug/mL), 1.55 ± 0.17 in assay [2] (agonist: LPS 0.1 ug/mL) and 1.29 ± 0.14 in assay [2] (agonist: MPLA […]). Also, in assay [3], the viability score was 0.832 (active).

For the compound `CC(=NNC(=O)CSc1nc2ccccc2n1Cc1ccccc1)c1ccc(Br)cc1`, the NF-kB reporter in assay [1] (setting [4]) was found to be 0.996 ± 0.12; in assay [1] (agonist: LPS 0.1 ug/mL), 0.996 ± 0.1; in assay [1] (agonist: MPLA […]), 1.04 ± 0.036. The results for the IRF reporter in assay [2] (agonist: 3'3'-cGAMP 10 ug/mL), in assay [2] (agonist: LPS 0.1 ug/mL) and in assay [2] (agonist: MPLA […]) were 0.942 ± 0.042, 0.946 ± 0.16 and 1.01 ± 0.29, respectively. The viability score in assay [3] was 0.996 (active).

`O=C(O)C=Cc1cccc(NS(=O)(=O)C=Cc2ccccc2)c1`: the NF-kB reporter in assay [1] (setting [4]) was determined as 1.06 ± 0.094; in assay [1] (agonist: LPS 0.1 ug/mL), 0.968 ± 0.084; in assay [1] (agonist: MPLA […]), 1.33 ± 0.19. In addition, the values for the IRF reporter in assay [2] (agonist: 3'3'-cGAMP 10 ug/mL), in assay [2] (agonist: LPS 0.1 ug/mL) and in assay [2] (agonist: MPLA […]) were 0.956 ± 0.07, 1.29 ± 0.28 and 1.34 ± 0.28, respectively. Further, in assay [3], the viability score is 1.02 (active).

As to `COc1ccc(N(CC(=O)N2CCc3ccccc3C2)S(C)(=O)=O)c(OC)c1`, the NF-kB reporter was 1.04 ± 0.13 in assay [1] (setting [4]), 1.09 ± 0.093 in assay [1] (agonist: LPS 0.1 ug/mL) and 0.913 ± 0.057 in assay [1] (agonist: MPLA […]). Also, the IRF reporter in assay [2] (agonist: 3'3'-cGAMP 10 ug/mL) was determined as 0.992 ± 0.026; in assay [2] (agonist: LPS 0.1 ug/mL), 1.49 ± 0.28; in assay [2] (agonist: MPLA […]), 1.13 ± 0.089. Moreover, the viability score in assay [3] is 1.01 (active).

On to `NC(=O)NCC(N)C(=O)O` (stereo unspecified), for which the NF-kB reporter was found to be 0.988 ± 0.082 in assay [1] (setting [4]), 1.02 ± 0.09 in assay [1] (agonist: LPS 0.1 ug/mL) and 0.969 ± 0.022 in assay [1] (agonist: MPLA […]). In addition, the IRF reporter turned out to be 0.959 ± 0.053 in assay [2] (agonist: 3'3'-cGAMP 10 ug/mL), 0.963 ± 0.12 in assay [2] (agonist: LPS 0.1 ug/mL) and 1.02 ± 0.1 in assay [2] (agonist: MPLA […]). Further, in assay [3], the viability score is 0.994 (active).

Take `Cc1sc(NC(=O)c2cc(Cl)ccc2[N+](=O)[O-])nc1-c1ccccc1`: the figures for the NF-kB reporter in assay [1] (setting [4]), in assay [1] (agonist: LPS 0.1 ug/mL) and in assay [1] (agonist: MPLA […]) were 1 ± 0.064, 1.08 ± 0.089 and 0.951 ± 0.034, respectively. Moreover, the IRF reporter in assay [2] (agonist: 3'3'-cGAMP 10 ug/mL) was 0.983 ± 0.046; in assay [2] (agonist: LPS 0.1 ug/mL), 1.08 ± 0.055; in assay [2] (agonist: MPLA […]), 1.08 ± 0.12. Also, the viability score in assay [3] is 1 (active).

As to `O=c1oc2c3c4c(cc2cc1-c1nnc(-c2ccccc2)o1)CCCN4CCC3`, the NF-kB reporter in assay [1] (setting [4]) is 1.01 ± 0.12; in assay [1] (agonist: LPS 0.1 ug/mL), 1.04 ± 0.1; in assay [1] (agonist: MPLA […]), 0.98 ± 0.058. For the same compound, the IRF reporter in assay [2] (agonist: 3'3'-cGAMP 10 ug/mL) stood at 1.02 ± 0.058; in assay [2] (agonist: LPS 0.1 ug/mL), 1.41 ± 0.17; in assay [2] (agonist: MPLA […]) it was 1.04 ± 0.069. For the same compound, the viability score in assay [3] is 1.01 (active).
